# SW480 rereplic: A quantitative high throughput screen for small molecules that induce DNA re-replication in SW480 colon adenocarcinoma cells; SW480 DNA re-replication, Hoechst DNA content imaging, 48 h; Potency, µM (series often up to 46.1 µM), inactives show top-dose re-replication activation, usual class: activators; 340,000 compounds, 1.8% hits; AID 624297, 2012; also: potency is read from the fitted curve at half-maximal effect; % of control where 0% means no effect; nearly all actives have a fitted effect of over 55% in size
#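 First, 250 cells per well were seeded. Next, compound or vehicle (23 nL) was pinned in, plates sat 48 hr at 37 C. Finally Hoechst was added for 40 min before fluorescence scanning.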
# TDP1 cell noCPT: qHTS for Inhibitors of human tyrosyl-DNA phosphodiesterase 1 (TDP1): qHTS in cells in absence of CPT; DT40 Tdp1-/- hTDP1 cells, no CPT, ATP luminescence, 48 h; Potency, µM (highest dose often 46.2 µM), for the others: top-dose activity change, negative = growth inhibition, usual class: inhibitors; 420,000 compounds, 15% hits; also: potency is read from the fitted curve at half-maximal effect; % is scaled to controls: 0 for no effect and ±100 for the full control effect; nearly all actives have a fitted effect of over 55% in size
#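 Stably hTDP1-transfected Tdp1-null chicken DT40 cells were treated with library compounds minus camptothecin and grown for at least 48 hr at 37 °C, after which cellular ATP was quantified by luminescence.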
# MCF10A rerep: A quantitative high throughput screen for small molecules that induce DNA re-replication in MCF 10a normal breast cells. MCF 10A DNA re-replication, Hoechst nuclear intensity, 48 h. Potency, µM (highest dose often 46.1 µM), without a hit: at the highest dose activity, positive = re-replication, usual class: activators. 350,000 compounds, 2.9% hits. AID 624296, 2012; also: potency is read from the fitted curve at half-maximal effect; % of control where 0% means no effect; nearly all actives have a fitted effect of over 50% in size
# DT40 TDP1 CPT: qHTS for Inhibitors of human tyrosyl-DNA phosphodiesterase 1 (TDP1): qHTS in cells in presence of CPT | chicken DT40 Tdp1-/-;hTDP1 cells + 20 nM CPT, ATP luminescence, 48 h | 420,000 compounds, 12% hits | AID 686979, 2013 | Potency, µM (top dose mostly 46.2 µM), for inactives: at the highest dose activity change, negative = growth inhibition, most hits filed as inhibitors; also: potency is read from the fitted curve at half-maximal effect; % is scaled to controls: 0 for no effect and ±100 for the full control effect; nearly all actives have a fitted effect of over 55% in size
#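 Cell growth measured by CellTiter-Glo luminescence after a minimum 48 h, 37 C compound exposure with 20 nM CPT in Tdp1-knockout DT40 cells stably expressing hTDP1, seeded 400/well; qHTS titration format.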
# IL1B secr inh: qHTS for Inhibitors of Inflammasome Signaling: IL-1-beta AlphaLISA Primary Screen; THP-1 LPS/ATP IL-1B secretion, AlphaLISA, 16 h; hits give low values; activity change, % at 57.5 µM; AID 743279, 2014; 360,000 compounds, 4.7% hits; in the data active = activity change below about -50%; inconclusive = mostly about -30% to -49%; also: % is scaled to controls: 0 for no effect and ±100 for the full control effect
#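 THP-1 cells pretreated 1 hr with compounds (up to 57.5 uM final), then stimulated with LPS (250 ng/mL final) plus ATP (1.25 mM final); secreted IL-1B measured by AlphaLISA after 16 hr, decreased signal indicating inhibition.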
# BCR signal inh: qHTS Assay to Find Inhibitors of Chronic Active B-Cell Receptor Signaling. ABC-DLBCL IkBa-CBG/CBR reporter, luminescence ratio, 4 h. Potency, µM (series often up to 46.1 µM), for inactives: at the highest dose activity change, negative = inhibition, usual class: inhibitors. 340,000 compounds, 0.05% hits; active = well fitted inhibition curve with a large enough effect in the signal ratio, with a control signal flat, not every such curve was filed as active; inconclusive = small, poorly fitted or top-dose-only effect, or effect the other way, or a change in a side signal; the % refers to the signal ratio;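 also: potency is read from the fitted curve at half-maximal effect; plate controls were basal doxycycline-induced cells for no effect and cells given 10 µM MG132 for full effect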
#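 Compounds up to 46 uM were incubated four hours with TMD8 cells whose green CBG68 luciferase is fused to IkappaBalpha; red CBR luminescence normalised the signal, and concentration-effect curves were fitted to fusion, red and ratio data.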
# An asterisk follows results filed as active; ? = inconclusive; nt = no result given. In the library only some 19% were active in any assay of this set; here they are far more common. Unless noted, calls follow the shape of the dose curve; as a rule, active = well fitted curve in the direction sought with a large enough effect; inconclusive = small, poorly fitted or top-dose-only effect, or another doubt; inactive = no such curve, though single readings can be large; an effect the other way counts as inactive or inconclusive.
SMILES,SW480 rereplic,TDP1 cell noCPT,MCF10A rerep,DT40 TDP1 CPT,IL1B secr inh,BCR signal inh
Cc1ccc(F)c(NC(=S)Nc2cccc3ccccc23)c1,nt,nt,nt,nt,nt,-3%
CCOC(=O)c1c(NC(=O)C(=O)N/N=C/c2ccc(O)c(OC)c2)sc2c1CCCCC2,1%,23µM*,?,?,-27,?
CNC(=O)C[C@@H]1C(=O)N(c2ccc(Br)cc2)CC1(C)C,nt,-5%,nt,6%,3,nt
Cc1ccc(S(=O)(=O)[N-]c2nc3ccccc3nc2-n2cc[n+](Cc3ccccc3)c2)cc1,?,-22%,?,2%,?,6%
COc1ccc(CNc2nc(NC(C)=O)nn2-c2ccccc2)cc1,16%,-3%,-14%,0%,7,1%
Cn1cc(S(=O)(=O)c2cccc(Cl)c2)c(=O)c2cc(F)c(N3CCN(c4ccccc4)CC3)cc21,nt,-13%,nt,4%,nt,nt
CCN(CC)c1ccc(C(=O)O)cc1,20%,-19%,-9%,11%,18,1%
COc1ccc(NC(=O)c2ccc(-c3ccc([N+](=O)[O-])cc3)o2)cc1OC,1%,16µM*,?,13µM*,-76*,2%
COCCN1C(=O)CSCC1(C)C(=O)Nc1c(C)cccc1C (centres undefined),nt,10%,nt,25%,-4,nt
N#Cc1nc(Cc2cccc3ccccc23)oc1NCc1ccc(F)cc1,1%,21µM*,?,?,-9,?
COc1ccc(NC(=O)CN2C(=O)CCn3nc(-c4cccn4C)cc32)cc1Cl,nt,-14%,nt,0%,nt,nt
NC(=S)Nc1nc2ccccc2s1,?,4.1µM*,0%,2.6µM*,0,?
N=c1c(C(=O)NCC2CCCO2)cc2c(=O)n3ccccc3nc2n1Cc1ccc(Cl)cc1 (centres undefined),0.58µM*,16µM*,?,10µM*,-12,1%
COc1ccc(C(=O)C2CCCN(S(=O)(=O)c3ccc(C(C)=O)cc3)C2)c(C)c1 (centres undefined),-6%,12µM*,-1%,16µM*,?,-1%
CC(=O)Nc1cccc(-c2ccnc3c2CC(C)(C(=O)NCc2ccc(F)c(F)c2)O3)c1 (centres undefined),nt,3.7µM*,nt,3.7µM*,82,nt
Cc1ccc(C)c(NC(=O)NCc2ccccn2)c1,2%,9%,-2%,-1%,-13,0%
CCCCC(=O)NNC(=O)N1c2ccccc2Sc2ccccc21,11%,-4%,4%,1%,6,?
Nc1c(N(Cc2ccccc2)C(=O)COc2cccc(Cl)c2)c(=O)[nH]c(=O)n1Cc1ccccc1,7%,?,?,21µM*,-21,2%
COc1ccc(-c2cc(C(F)(F)F)nc(NCc3ccccc3)n2)cc1OC,nt,21µM*,nt,?,nt,nt
O=C(c1cccc(S(=O)(=O)N2CCOCC2)c1)N(Cc1ccc(F)cc1)Cc1ccco1,-9%,18µM*,2.1µM*,?,14,0%
C[C@]12CC[C@@H]3c4ccc(O)cc4CC[C@H]3[C@@H]1CCC2OC(=O)CCC1CCCC1 (some centres undefined),?,nt,24µM*,nt,nt,nt
